This is one part of the list. Results filed as inconclusive are left out. Active and inactive are the calls of the source. Calls come from the whole dose curve; as a rule, active = well fitted inhibition curve with a large enough effect; inconclusive = small, poorly fitted or top-dose-only effect; inactive = no such curve, though single readings can be large or run the other way.
Each molecule was assayed against Histone-lysine N-methyltransferase 2A (Homo sapiens) (UniProt Q03164) (assay: qHTS Fluorescence Polarization (FP) Assay for Inhibitors of MLL CXXC domain - DNA interaction: Fluorescein FP). Settings: MLL CXXC-DNA binding.
Chain of Histone-lysine N-methyltransferase 2A (Homo sapiens) (Q03164 whole entry, looked up, the tested form may be a part): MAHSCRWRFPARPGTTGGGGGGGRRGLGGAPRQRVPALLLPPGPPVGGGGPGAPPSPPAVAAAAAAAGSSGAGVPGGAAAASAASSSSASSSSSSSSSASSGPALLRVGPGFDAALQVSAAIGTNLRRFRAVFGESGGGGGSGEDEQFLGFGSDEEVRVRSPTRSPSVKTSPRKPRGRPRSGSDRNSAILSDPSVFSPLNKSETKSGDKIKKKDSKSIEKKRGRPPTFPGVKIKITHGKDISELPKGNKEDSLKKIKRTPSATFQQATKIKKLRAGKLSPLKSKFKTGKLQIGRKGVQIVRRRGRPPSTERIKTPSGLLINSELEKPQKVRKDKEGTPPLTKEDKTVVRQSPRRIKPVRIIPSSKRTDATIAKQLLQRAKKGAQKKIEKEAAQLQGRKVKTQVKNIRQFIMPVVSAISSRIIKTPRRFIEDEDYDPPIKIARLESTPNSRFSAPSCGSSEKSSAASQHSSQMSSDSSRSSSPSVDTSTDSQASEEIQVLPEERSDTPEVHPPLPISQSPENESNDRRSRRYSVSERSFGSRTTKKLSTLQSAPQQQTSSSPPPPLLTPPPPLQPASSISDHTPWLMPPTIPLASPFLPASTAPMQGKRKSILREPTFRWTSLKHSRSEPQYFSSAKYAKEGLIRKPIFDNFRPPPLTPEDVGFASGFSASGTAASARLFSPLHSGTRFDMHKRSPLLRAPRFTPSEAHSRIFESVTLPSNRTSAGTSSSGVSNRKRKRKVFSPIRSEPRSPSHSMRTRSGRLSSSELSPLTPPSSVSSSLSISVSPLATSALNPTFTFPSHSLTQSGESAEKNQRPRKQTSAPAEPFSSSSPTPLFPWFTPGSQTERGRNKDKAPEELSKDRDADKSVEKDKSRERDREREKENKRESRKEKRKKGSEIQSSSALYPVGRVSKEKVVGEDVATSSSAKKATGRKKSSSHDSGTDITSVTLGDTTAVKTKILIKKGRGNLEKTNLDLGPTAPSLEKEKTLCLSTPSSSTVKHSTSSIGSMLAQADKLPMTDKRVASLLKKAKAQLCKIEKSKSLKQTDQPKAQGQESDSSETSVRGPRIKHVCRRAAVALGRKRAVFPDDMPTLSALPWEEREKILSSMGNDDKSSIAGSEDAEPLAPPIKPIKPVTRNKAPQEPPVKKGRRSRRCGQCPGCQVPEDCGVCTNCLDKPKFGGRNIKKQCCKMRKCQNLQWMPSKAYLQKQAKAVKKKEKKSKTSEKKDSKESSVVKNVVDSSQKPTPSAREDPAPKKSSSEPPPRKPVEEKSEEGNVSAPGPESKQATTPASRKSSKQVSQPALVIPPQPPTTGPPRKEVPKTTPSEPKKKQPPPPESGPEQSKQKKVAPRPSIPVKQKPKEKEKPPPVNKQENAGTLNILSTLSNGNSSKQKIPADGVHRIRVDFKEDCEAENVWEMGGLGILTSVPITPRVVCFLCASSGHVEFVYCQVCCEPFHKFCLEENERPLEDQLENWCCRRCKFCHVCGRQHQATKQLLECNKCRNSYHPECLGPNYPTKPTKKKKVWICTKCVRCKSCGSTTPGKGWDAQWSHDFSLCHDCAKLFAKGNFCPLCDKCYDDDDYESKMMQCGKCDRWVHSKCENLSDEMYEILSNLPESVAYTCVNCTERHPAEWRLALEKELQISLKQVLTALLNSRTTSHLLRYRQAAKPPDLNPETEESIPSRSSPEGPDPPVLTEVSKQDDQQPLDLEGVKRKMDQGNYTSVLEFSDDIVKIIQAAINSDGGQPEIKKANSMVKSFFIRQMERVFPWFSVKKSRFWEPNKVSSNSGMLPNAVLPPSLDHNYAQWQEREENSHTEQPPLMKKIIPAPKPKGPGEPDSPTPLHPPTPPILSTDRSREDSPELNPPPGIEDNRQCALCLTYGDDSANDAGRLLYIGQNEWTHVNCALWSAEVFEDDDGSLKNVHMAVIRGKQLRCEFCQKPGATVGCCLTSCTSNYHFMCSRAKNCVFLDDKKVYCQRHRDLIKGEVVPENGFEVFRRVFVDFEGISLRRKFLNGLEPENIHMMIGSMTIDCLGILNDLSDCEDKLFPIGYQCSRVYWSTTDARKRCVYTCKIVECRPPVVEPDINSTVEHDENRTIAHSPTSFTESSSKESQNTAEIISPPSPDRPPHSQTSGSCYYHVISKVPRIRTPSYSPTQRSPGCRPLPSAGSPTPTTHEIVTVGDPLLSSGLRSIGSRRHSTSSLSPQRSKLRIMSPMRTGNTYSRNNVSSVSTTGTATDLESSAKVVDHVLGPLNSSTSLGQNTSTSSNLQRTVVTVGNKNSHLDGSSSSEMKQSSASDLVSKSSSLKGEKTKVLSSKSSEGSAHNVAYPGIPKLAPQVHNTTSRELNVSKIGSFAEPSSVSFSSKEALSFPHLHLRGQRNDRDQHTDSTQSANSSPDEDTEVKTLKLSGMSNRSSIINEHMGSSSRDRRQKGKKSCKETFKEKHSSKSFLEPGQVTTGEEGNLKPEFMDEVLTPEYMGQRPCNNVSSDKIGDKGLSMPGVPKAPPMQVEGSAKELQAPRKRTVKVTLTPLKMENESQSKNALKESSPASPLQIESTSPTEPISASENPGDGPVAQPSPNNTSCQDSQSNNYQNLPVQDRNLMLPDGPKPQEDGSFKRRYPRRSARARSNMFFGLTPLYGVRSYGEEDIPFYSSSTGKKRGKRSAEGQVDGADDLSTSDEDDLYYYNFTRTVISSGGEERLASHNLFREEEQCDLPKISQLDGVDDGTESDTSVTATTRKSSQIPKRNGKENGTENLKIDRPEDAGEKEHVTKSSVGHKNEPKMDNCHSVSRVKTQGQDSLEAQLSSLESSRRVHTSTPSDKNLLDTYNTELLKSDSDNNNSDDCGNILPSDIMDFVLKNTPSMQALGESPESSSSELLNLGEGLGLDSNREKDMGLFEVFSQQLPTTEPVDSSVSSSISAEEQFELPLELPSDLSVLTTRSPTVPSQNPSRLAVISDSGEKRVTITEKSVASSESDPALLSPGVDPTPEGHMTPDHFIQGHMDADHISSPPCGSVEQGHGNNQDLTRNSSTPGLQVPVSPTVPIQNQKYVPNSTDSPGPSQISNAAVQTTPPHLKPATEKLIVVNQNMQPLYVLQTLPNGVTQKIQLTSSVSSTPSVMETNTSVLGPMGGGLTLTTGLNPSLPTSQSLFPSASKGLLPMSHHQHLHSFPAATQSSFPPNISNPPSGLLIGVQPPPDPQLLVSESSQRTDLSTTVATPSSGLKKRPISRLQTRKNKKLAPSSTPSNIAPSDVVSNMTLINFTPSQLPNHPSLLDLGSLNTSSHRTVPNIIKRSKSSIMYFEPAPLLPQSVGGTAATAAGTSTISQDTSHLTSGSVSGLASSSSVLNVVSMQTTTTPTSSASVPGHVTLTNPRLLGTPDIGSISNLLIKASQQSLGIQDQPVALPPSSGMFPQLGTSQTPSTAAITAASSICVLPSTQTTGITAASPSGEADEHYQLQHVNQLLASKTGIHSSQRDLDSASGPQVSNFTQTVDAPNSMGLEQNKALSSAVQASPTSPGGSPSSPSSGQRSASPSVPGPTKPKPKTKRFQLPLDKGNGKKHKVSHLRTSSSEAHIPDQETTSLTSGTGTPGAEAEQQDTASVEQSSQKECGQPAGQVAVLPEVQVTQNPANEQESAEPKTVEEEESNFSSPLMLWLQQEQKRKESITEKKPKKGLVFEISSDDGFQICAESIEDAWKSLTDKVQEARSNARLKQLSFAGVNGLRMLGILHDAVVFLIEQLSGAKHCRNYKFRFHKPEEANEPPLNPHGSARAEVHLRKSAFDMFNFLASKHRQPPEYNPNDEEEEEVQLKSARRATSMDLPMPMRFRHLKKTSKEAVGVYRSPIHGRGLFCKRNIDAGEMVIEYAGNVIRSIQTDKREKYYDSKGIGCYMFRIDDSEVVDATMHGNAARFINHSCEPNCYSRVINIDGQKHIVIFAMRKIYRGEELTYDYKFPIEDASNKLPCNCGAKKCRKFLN
Excerpt: The MLL (Mixed Lineage Luekemia) gene is involved in chromosomal translocation that results in either acute lymphoid leukemia (ALL) or acute myeloid leukemia (AML). Chromasomal translocation of MLL gene is responsible for the fusion of N-terminal MLL to more than 60 different partner genes in frame. Many of the MLL partner genes contain transcription activation domains or function as transcriptional activators. Despite the heterogeneity of fusion partners, the N-terminus of MLL fusion proteins always consists of the N-terminal menin binding motif and the CXXC domain. The MLL-CXXC domain specifically recognizes unmethylated CpG sequences of the HOX-A gene. Disruption of the MLL-CXXC and HOX-A gene interaction leads to down regulation of HOX-A gene expression and may potentially reverse leukemogenesis. We have miniaturized and optimized an in-vitro assay to screen for inhibitors of the MLL-CXXC domain and HOX-A DNA interaction, which could have utility in MLL fusion leukemias.
This is a hit validation assay that tests this hits identified in the primary screen in this secondary screen, using flurescein FP as a read-out.
NIH Molecular Libraries Probe Production Network [MLPCN]
NIH Chemical Genomics Center [NCGC]
PI Name: John Bushweller, University of Virgina
The affinity purified MLL-CXXC domain, unlabeled HOX-A9 DNA strand, fluorescein (FLSN) labeled HOX-A9 DNA strand were kindly supplied by the laboratory of Dr. John Bushweller, University of Virginia. All reagents were stored in single use aliquots at -80C.
Assay buffer: 50 mM TRIS-HCl pH 7.5, 50 mM NaCl, 1 mM DTT. Add 0.05% BSA prior to reaction setup.
1.Dispense 1 ul of a 7 uM MLL-CXXC solution prepared in assay buffer into column 1-48.
2.Transfer 23 nl of compounds and unlabeled HOX-A9 per well.
3.Incubate for 5 minutes at ambient.
4.Dispense 1ul of a 50 nM FLSN-HOX-A9 solution prepared in assay buffer into columns 1-48
5.Centrifuge for 30 seconds at 1000 RPM.
6.Incubate for 30 minutes at ambient.
7.Read using the Envision reader fluorescent polarization protocol.
Note: nearly all actives have a fitted effect of over 80% in size.
Potency is the fitted concentration of half-maximal effect.

Potency, active:
COc1cc(/C=C2/C(=O)NN(c3ccc(F)cc3)C2=O)cc([N+](=O)[O-])c1O 71.1 µM
COc1ccc(S(=O)(=O)/N=C2\C=C(NS(=O)(=O)c3ccccc3)C(=O)c3ccccc32)cc1 50.3 µM
O=C1NN(c2ccccc2)C(=O)/C1=C/c1ccc(-c2cccc(C(=O)O)c2)o1 100 µM
CCOC(=O)/C(N=Nc1cc(C(=O)O)cc(C(=O)O)c1)=C(\O)CCl 6.33 µM
COc1ccc(-c2onc3ccc(C(C)=O)cc23)cc1 10 µM
